From PubChem BioAssay AID686964 (The Scripps Research Institute Molecular Screening Center, 2013) come the findings set out here.

In all, about 370,000 compounds went through this assay and about 1,100 (0.3%) were called active. Rule as the data show it: active = inhibition above about 13%; inactive = the rest. The full list was thinned out, with actives kept by preference.

The target in this assay is Methyl-CpG-binding domain protein 2 (Homo sapiens) (UniProt Q9UBB5). As to the kind of experiment: inhibitors of MBD2 binding to methylated DNA, primary screen, biochemical, TR-FRET, DNA-binding domain, human (AID 686964). The note with it: MBD2 binding to methylated oligonucleotide, at 4.4 µM, stronger effect = higher value. In general terms: Time-resolved FRET reads energy transfer from a long-lived donor to a nearby acceptor.
Methyl-CpG-binding domain protein 2 (Homo sapiens), sequence (Q9UBB5 whole entry, looked up, the tested form may be a part): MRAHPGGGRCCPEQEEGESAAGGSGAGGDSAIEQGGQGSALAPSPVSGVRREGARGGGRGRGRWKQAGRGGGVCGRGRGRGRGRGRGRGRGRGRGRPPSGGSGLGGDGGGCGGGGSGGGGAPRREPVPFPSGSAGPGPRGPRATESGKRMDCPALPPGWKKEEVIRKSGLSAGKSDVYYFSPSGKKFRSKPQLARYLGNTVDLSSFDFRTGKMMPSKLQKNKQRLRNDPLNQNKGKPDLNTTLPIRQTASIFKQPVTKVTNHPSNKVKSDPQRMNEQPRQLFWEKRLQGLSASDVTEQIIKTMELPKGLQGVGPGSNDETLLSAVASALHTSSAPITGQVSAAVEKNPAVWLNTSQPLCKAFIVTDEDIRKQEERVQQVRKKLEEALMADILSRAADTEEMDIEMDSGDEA
The term inhibition denotes the change of the read-out against control, counted positive when it falls. For `O=C1NC(=O)N(Cc2ccco2)C(=O)/C1=C\c1ccc(-c2ccc(F)cc2)o1`, the inhibition is 31.9% (active).

Regarding `COP(=O)(Sc1ccccc1)C(Cc1ccccc1)NC(=O)OCc1ccccc1` (stereo not given), the inhibition is 1.01% (inactive).

Regarding `COC(=O)C1=C(c2ccccc2OCc2ccccc2)C[C@@H]2CC[C@H]1N2C(=O)NCc1ccc(OC)cc1`, the inhibition was -6.77% (inactive).

With `Cc1ccccc1CCC[C@@H](CC1CCCCC1)CN(C)C(=O)Oc1ccccc1`, the inhibition is -0.69% (inactive).

For `CN(C)C(=O)Oc1cc(=O)n2c3c(cccc13)CCC2`, the inhibition was -1% (inactive).

On to `Cc1ccnc(-n2c(C)cc(/C=C3\C(=O)NC(=S)N(C)C3=O)c2C)c1`, for which the inhibition is -7.85% (inactive).

With `COc1cc2nc(N3CCN(C(=O)[C@@H]4CCCO4)CC3)nc(N)c2cc1OC`, the inhibition is 2.48% (inactive).

With `CC(C)(C)[C@]1(O)C[C@@H]2OC(=O)C[C@@]23C(=O)O[C@@H]2OC(=O)[C@H](O)[C@]213`, the inhibition was -1.05% (inactive).

Regarding `CC(C)c1ccc(-n2c(O)c(/C=N/N3CCOCC3)c(=O)[nH]c2=S)cc1`, the inhibition is -0.85% (inactive).

Turning to `O=C(O)C1CSC(c2cccnc2)N1` (stereo not given), the inhibition was -2.74% (inactive).

Turning to `COc1ccc(N2C(=O)/C(=C/c3ccco3)C(=O)NC2=S)cc1`, the inhibition is 32% (active).

`O=C(O)CCn1cc(C=C2C(=O)NC(=S)NC2=O)c(-c2cccc(Br)c2)n1`: the inhibition was 2.88% (inactive).

With `Cc1cc(/C=C2/C(=O)NC(=O)N(Cc3ccco3)C2=O)c(C)n1-c1ccc(C(=O)O)cc1`, the inhibition was 23.8% (active).

Consider `CSc1ccc(C(=O)C2CCCN(Cc3ccn[nH]3)C2)cc1` (stereo not given), for which the inhibition was -7.23% (inactive).

Take `CO[C@H]([C@H](C)/C=C/N(C)C=O)[C@@H](C)C(=O)CC[C@H](C)[C@H](O)[C@H](C)[C@H]1OC(=O)/C=C/C(C)=C/[C@H](O)[C@H](OC)C[C@@H]2C=CC[C@@H](C[C@H](OC)[C@@]3(CO3)[C@@H](OC)C[C@@H](OC)[C@@H]1C)O2`: the inhibition is 3.68% (inactive).
